Source: PubChem BioAssay (EPA / NIEHS)
Values joined by “and” are separate entries in the source; they are usually repeats but may differ in a detail not shown here. Identical values can stand only once. Results filed as inconclusive are left out. Where a structure was tested more than once in an assay, its records may differ in their call. Active and inactive are the calls of the source. Rule for the calls: active = hit-call score of the fitted dose curve at least 0.9, where 1 is the maximum; inconclusive = response in the unintended direction; inactive = score below 0.9.

Each compound was assayed on zebrafish Estrogen Receptor (ER2b), gene 317733 (assay: ATG_zfER2b_XSP2: Attagene TRANS-FACTORIAL Multi-Species (XSP2) HepG2 Assay for zebrafish Estrogen Receptor (ER2b) (AID 2283823);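 note: fitted upward as reporter gain over DMSO so potency reflects activation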).
Outline: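 Transcriptional induction measured as reporter mRNA (RT-PCR, fluorescent capillary electrophoresis) in transiently transfected HepG2 cells after 24 h dosing; DMSO served as negative control and baseline.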

SMILES	AC50	outcome
Oc1ccc2c(c1)-c1ccccc1C2	21.4 µM (active) and 12.1 µM (active)	–
Clc1nc(Cl)c(Cl)c(Cl)c1Cl	184 µM (active)	inactive
O=P(OC(CCl)CCl)(OC(CCl)CCl)OC(CCl)CCl	–	inactive

What follows are compounds tested on frog Estrogen Receptor (ER2), gene 100174814 (assay: ATG_frER2_XSP2: Attagene TRANS-FACTORIAL Multi-Species (XSP2) HepG2 Assay for frog Estrogen Receptor (ER2) (AID 2283828)).
Outline: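 Read-out: reporter transcript levels by RT-PCR with 6-FAM primer extension, HpaI digestion and capillary electrophoresis, scored as induction over DMSO control. Transfected HepG2 carrying Xenopus ER2–GAL4 chimera; compounds incubated 24 h.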

SMILES	AC50	outcome
Oc1ccc2c(c1)-c1ccccc1C2	6.95 µM (active) and 3.52 µM (active)	–
Clc1nc(Cl)c(Cl)c(Cl)c1Cl	26 µM (active)	–
O=P(OC(CCl)CCl)(OC(CCl)CCl)OC(CCl)CCl	–	inactive

These compounds were tested against Peroxisome proliferator-activated receptor gamma (Homo sapiens) (UniProt P37231) (assay: ATG_hPPARg_XSP2: Attagene TRANS-FACTORIAL Multi-Species (XSP2) HepG2 Assay for human Peroxisome Proliferator-activated Receptor gamma (PPARg) (AID 2283829);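 note: actives raise reporter mRNA above DMSO so AC50 reflects PPARg activation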).
Outline: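 Human HepG2 cells carried transiently transfected Gal4 reporter units and were treated with chemical for 24 h alongside androgen-receptor stimulants (3 nM 6-alpha-fluorotestosterone, 1.5 nM norgestrel). Reporter transcripts were detected by RT-PCR with capillary electrophoresis, analysed in the positive direction against DMSO.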

Sequence of Peroxisome proliferator-activated receptor gamma (Homo sapiens) (P37231 whole entry, looked up, the tested form may be a part): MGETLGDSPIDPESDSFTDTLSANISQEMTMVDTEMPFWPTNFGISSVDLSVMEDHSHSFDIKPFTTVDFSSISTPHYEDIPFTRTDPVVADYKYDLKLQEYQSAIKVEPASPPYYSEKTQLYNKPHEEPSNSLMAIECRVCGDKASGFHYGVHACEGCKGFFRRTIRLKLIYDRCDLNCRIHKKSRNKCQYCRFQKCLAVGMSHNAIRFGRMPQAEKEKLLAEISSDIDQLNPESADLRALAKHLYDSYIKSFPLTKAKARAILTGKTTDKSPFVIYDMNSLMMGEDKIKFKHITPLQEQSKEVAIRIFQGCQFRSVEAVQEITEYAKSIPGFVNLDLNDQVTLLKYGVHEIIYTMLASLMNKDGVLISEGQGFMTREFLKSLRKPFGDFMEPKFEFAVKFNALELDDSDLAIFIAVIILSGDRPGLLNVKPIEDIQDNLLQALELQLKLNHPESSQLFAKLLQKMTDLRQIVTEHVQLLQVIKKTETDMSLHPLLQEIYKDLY

SMILES	AC50
Oc1ccc2c(c1)-c1ccccc1C2	19.8 µM (active) and 28.4 µM (active)
Clc1nc(Cl)c(Cl)c(Cl)c1Cl	1.04 µM (active) and 14.9 µM (active)
O=P(OC(CCl)CCl)(OC(CCl)CCl)OC(CCl)CCl	50.5 µM (active)
